Several values for one entry are separate records, joined by “and”; a condition that tells them apart may be missing. Equal values may be shown once. Records with an inconclusive call do not appear. Entries that show only a call come without a potency. A structure can be active in one record and inactive in another. Activity calls are given as the source filed them. Unless noted, calls follow the shape of the dose curve; as a rule, active = well fitted curve in the direction sought with a large enough effect; inconclusive = small, poorly fitted or top-dose-only effect, or another doubt; inactive = no such curve, though single readings can be large; an effect the other way counts as inactive or inconclusive.
Assays:
[1] = qHTS Assay for Identification of Small Molecule Agonists for Thrombopoietin (TPO) Signaling Pathway (AID 917)
In short: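 Murine Ba/F3 cells expressing human TPO receptor and GPIIb-promoter luciferase, IL-3-starved overnight, given compound plus TPO at 26 pM (EC50). After 24 h at 37 C, 5% CO2, luminescence read.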

[2] = target: Muscarinic acetylcholine receptor M1 (Rattus norvegicus) (UniProt P08482); assay: qHTS Assay for Antagonists of Acetylcholine Muscarinic M1 Receptor: Measurement of IP-One Response (AID 944); also: nearly all actives have a fitted effect of over 75% in size; also: potency is read from the fitted curve at half-maximal effect
In short: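 CHO cells stably expressing rat M1, pretreated 10 min with compound, then stimulated 30 min with carbachol at EC80 (200 nM) in LiCl-containing buffer pH 7.4; IP1 accumulation read by HTRF competition (665/620 nm).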

[3] = qHTS Assay for Identification of Small Molecule Antagonists for NFkB Signaling Pathway (AID 895; active = well fitted inhibition curve with a large enough effect in the signal ratio, with a control signal flat, not every such curve was filed as active; the % refers to the signal ratio; also: potency is read from the fitted curve at half-maximal effect)
In short: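 ME-180 NFkB-bla cells (beta-lactamase under NFkB response element), plated overnight, treated with compound then 10 pM TNF alpha (about EC50) for 5 hrs at 37 C. LiveBLAzer FRET read at 460/530 nm emission, 405 nm excitation.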

[4] = qHTS Assay for Identification of Small Molecule Agonists for Hypoxia Response Element Signaling Pathway (AID 914; active = well fitted activation curve with a large enough effect in the signal ratio, with a control signal flat, not every such curve was filed as active; the % refers to the signal ratio; also: potency is read from the fitted curve at half-maximal effect); conditions: ME-180 (cervical carcinoma) HRE-bla reporter, beta-lactamase ratio, CoCl2, 17 h; activation: stronger effect = higher value
In short: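 A beta-lactamase reporter under hypoxia response element control in ME-180 cells served as the system. Compound titrations plus EC50 CoCl2 ran 17 h at 37 degrees Celsius; AC50 values were fitted from %Activity.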

[5] = NFAT Signaling Pathway (AID 444; active = well fitted curve in either direction with a large enough effect, not every such curve was filed as active;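 also: carbachol stimulus at about its EC50 of 1 µM final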); conditions: Jurkat NFAT-bla M1, carbachol, beta-lactamase ratio, 5 h; at 17.2 µM (top of the series) unless noted
In short: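 Jurkat cells with NFAT-driven β-lactamase reporter and co-expressed M1 receptor, stimulated with carbachol (final 1 uM, ~EC50), compound titration, 5 h at 37 °C. CCF4 loaded 1 h at RT; 460/530 nm ratio gave %activity and AC50.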

[6] = qHTS Assay for Identification of Small Molecule Antagonists for Thrombopoietin (TPO) Signaling Pathway (AID 918); conditions: TPO-dependent cell signaling reporter, antagonist mode; also: potency is read from the fitted curve at half-maximal effect; nearly all actives have a fitted effect of over 60% in size
In short: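 Murine Ba/F3 cells expressing human TPO receptor and a Glycoprotein IIb promoter-luciferase reporter, IL-3-starved overnight, treated with compound plus TPO at EC50 (26 pM final). After 24 h at 37 C, luminescence read to detect inhibitors.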

[7] = target: DNA dC->dU-editing enzyme APOBEC-3G (Homo sapiens) (UniProt Q9HC16); assay: qHTS for inhibitors of Vif-A3G interactions: Validation (AID 588379)
In short: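 HeLa cells stably expressing Vif and A3G-eYFP, 700 cells/well, incubated overnight at 37 deg C, then exposed to compound overnight at 37 deg C. Inhibition of Vif-mediated degradation read as increased yellow fluorescence (Ex 488/Em 500-530) by laser-scanning cytometry.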

[8] = target: Ubiquitin carboxyl-terminal hydrolase 1 (Homo sapiens) (UniProt O94782); assay: Inhibitors of USP1/UAF1: Pilot qHTS (AID 504865); also: nearly all actives have a fitted effect of over 35% in size; also: potency is read from the fitted curve at half-maximal effect;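 as to activity change, negative = inhibition: rhodamine fluorescence freed from ubiquitin-rhodamine substrate followed over time; top concentration of the series differs between compounds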
In short: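 USP1/UAF1 complex at 1 nM preincubated 15 min at room temperature with compound, then Ub-Rho substrate added at 150 nM final. Fluorescence (480/540 nm) read kinetically in 50 mM HEPES pH 7.8, 0.5 mM EDTA, 1 mM TCEP, 0.1 mg/ml BSA, 0.01% Tween-20.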

[9] = target: Androgen receptor (Homo sapiens) (UniProt P10275); assay: qHTS assay for small molecule agonists of androgen receptor signaling (AID 588515; active = well fitted curve in the direction sought with a large enough effect in the signal ratio, with a control signal flat; the % refers to the signal ratio); conditions: AR-UAS-bla HEK293, beta-lactamase ratio, agonist 16 h; stronger effect = higher value
In short: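 EC50 and efficacy came from Hill fits of titrations (up to 92 uM) normalized to 30 nM R1881 as 100% and DMSO as 0%. Compound exposure was 16 h at 37 C on AR-UAS-bla HEK293 cells, with a 405/460/530 nm CCF4 fluorescence read.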

[10] = qHTS assay for small molecule agonists of retinoid X receptor alpha signaling (AID 588544; calls by dose curve); conditions: HEK293T RXRa-UAS-bla, beta-lactamase reporter, 18 h; 530 nm emission
[11] = target: Retinoic acid receptor RXR-alpha (Homo sapiens) (UniProt P19793); assay: as above
[12] = qHTS assay for small molecule activators of the nuclear factor-kappa B (NF-kB) signaling pathway (AID 651749; active = well fitted activation curve with a large enough effect in the signal ratio; the % refers to the signal ratio); conditions: NF-kB-bla ME-180 cells, beta-lactamase FRET ratio, 16 h; activation: stronger effect = higher value
In short: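 NF-kB-bla ME-180 cells carrying a beta-lactamase reporter under an NF-kB response element, 2,000 cells/well, exposed to compound for 16 hr at 37C; FRET-based beta-lactamase fluorescence read-out of pathway activation.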

[13] = target: Estrogen receptor (Homo sapiens) (UniProt P03372); assay: qHTS assay for small molecule agonists of estrogen receptor alpha signaling (AID 588514; calls by dose curve; also: nearly all actives have a fitted effect of over 70% in size)
In short: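 ER-alpha-UAS-bla GripTite HEK293 cells, 5000/well in 2% charcoal/dextran-stripped FBS medium, treated with compound titrations 18 h at 37 C. CCF4 beta-lactamase read by fluorescence after 2 h RT; normalised to 20 nM 17-beta-estradiol (100%) and DMSO (0%), Hill fit for EC50 and efficacy.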

[14] = qHTS assay to identify small molecules that stimulate interleukin-8 (IL-8) secretion (AID 651758; active = well fitted activation curve with a large enough effect in the signal ratio; the % refers to the signal ratio; also: potency is read from the fitted curve at half-maximal effect)
In short: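 THP-1 cells (2000/well) exposed to compound 16 h at 37 C; secreted IL-8 then detected by HTRF with cryptate- and XL665-labelled anti-IL-8 antibody pair after 1-3 h at room temperature.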

[15] = qHTS assay for small molecule antagonists of peroxisome proliferator-activated receptor delta signaling (AID 588535; active = well fitted inhibition curve with a large enough effect in the signal ratio, with a control signal flat, not every such curve was filed as active; the % refers to the signal ratio;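 as to max response: cells co-treated with a PPAR-delta agonist as stimulator during compound exposure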); conditions: HEK293T PPARd-UAS-bla, beta-lactamase FRET ratio, 18 h; 460 nm channel
In short: (§1)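 Antagonist-mode beta-lactamase reporter (GeneBLAzer PPAR-delta-UAS-bla) in HEK293T cells, 2% charcoal/dextran FBS, 4000 cells/well. Compound titrations, 18 h at 37 C; CCF4 ratio read, IC50 and efficacy from Hill fits.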

[16] = target: Peroxisome proliferator-activated receptor delta (Homo sapiens) (UniProt Q03181); assay: as above
In short: as §1

[17] = target: Peroxisome proliferator-activated receptor gamma (Homo sapiens) (UniProt P37231); assay: qHTS assay for small molecule antagonists of peroxisome proliferator-activated receptor gamma signaling (AID 588537; active = well fitted inhibition curve with a large enough effect in the signal ratio, with a control signal flat, not every such curve was filed as active; the % refers to the signal ratio; also: potency is read from the fitted curve at half-maximal effect)
In short: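 PPARγ-UAS-bla HEK293 cells (3000/well) in 1% charcoal/dextran-stripped FBS are treated with compound, then stimulated with 50 nM rosiglitazone for 16 h at 37 °C. Read-out is CCF4 β-lactamase fluorescence after 2 h at RT. IC50 comes from Hill fits normalised to rosiglitazone and DMSO.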

[18] = target: Peroxisome proliferator-activated receptor gamma (Homo sapiens) (UniProt P37231); assay: qHTS assay for small molecule agonists of peroxisome proliferator-activated receptor gamma signaling (AID 588536; active = well fitted curve in the direction sought with a large enough effect in the signal ratio, with a control signal flat, not every such curve was filed as active; the % refers to the signal ratio)
In short: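 HEK293 UAS-bla reporter line, 1% charcoal/dextran FBS; titration, 16 h, 37 C; CCF4 loading 2 h RT; fluorescence 460/530 nm. Normalized to rosiglitazone 2 uM = 100%, DMSO = 0%.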

[19] = target: Vitamin D3 receptor (Homo sapiens) (UniProt P11473); assay: qHTS assay for small molecule antagonists of vitamin D receptor signaling (AID 588541; calls by dose curve; also: potency is read from the fitted curve at half-maximal effect;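 as to activity change, negative = inhibition: receptor activated by calcitriol during compound treatment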)
In short: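 VDR-UAS-bla HEK293T cells in 2% charcoal-stripped FBS were stimulated with 1-alpha,25-dihydroxyvitamin D3 (3 nM final) plus compound for 16 h at 37 C. The beta-lactamase CCF4 readout was normalized to 50 nM agonist and DMSO, and Hill fits gave IC50.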

[20] = target: Bile acid receptor (Homo sapiens) (UniProt Q96RI1); assay: qHTS assay for small molecule antagonists of farnesoid X receptor signaling (AID 588526; calls by dose curve)
In short: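 Antagonist mode: titrated compounds tested against chenodeoxycholic acid stimulation (normalized to 50 uM CDCA and DMSO) in GeneBLAzer HEK293T cells for 16 h. Beta-lactamase read by CCF4 fluorescence; IC50 from Hill fits.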

Muscarinic acetylcholine receptor M1 (Rattus norvegicus), sequence (P08482 whole entry, looked up): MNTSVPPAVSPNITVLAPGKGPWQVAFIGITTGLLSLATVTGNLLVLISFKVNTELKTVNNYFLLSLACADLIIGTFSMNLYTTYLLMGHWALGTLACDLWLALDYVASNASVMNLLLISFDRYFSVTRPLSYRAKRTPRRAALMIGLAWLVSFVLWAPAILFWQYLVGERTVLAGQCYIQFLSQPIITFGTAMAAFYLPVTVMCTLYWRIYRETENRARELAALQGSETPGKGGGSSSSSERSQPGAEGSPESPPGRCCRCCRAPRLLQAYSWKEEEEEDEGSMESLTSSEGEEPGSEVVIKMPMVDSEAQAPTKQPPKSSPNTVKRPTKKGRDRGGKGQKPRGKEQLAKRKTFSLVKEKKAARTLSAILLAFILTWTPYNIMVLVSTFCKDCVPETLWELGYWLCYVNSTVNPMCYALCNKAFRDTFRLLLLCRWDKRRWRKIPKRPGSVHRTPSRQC
DNA dC->dU-editing enzyme APOBEC-3G (Homo sapiens), sequence (Q9HC16 whole entry, looked up): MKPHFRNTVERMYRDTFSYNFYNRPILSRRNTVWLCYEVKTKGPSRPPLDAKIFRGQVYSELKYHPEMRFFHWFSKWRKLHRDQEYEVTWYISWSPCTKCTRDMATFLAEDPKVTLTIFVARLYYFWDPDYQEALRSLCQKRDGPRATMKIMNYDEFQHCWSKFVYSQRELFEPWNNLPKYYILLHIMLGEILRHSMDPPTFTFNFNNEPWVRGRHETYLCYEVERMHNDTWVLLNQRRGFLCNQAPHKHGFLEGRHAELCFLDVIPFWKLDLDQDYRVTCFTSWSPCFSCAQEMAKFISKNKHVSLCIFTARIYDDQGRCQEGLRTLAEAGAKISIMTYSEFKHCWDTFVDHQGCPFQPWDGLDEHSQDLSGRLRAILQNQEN
Ubiquitin carboxyl-terminal hydrolase 1 (Homo sapiens), sequence (O94782 whole entry, looked up): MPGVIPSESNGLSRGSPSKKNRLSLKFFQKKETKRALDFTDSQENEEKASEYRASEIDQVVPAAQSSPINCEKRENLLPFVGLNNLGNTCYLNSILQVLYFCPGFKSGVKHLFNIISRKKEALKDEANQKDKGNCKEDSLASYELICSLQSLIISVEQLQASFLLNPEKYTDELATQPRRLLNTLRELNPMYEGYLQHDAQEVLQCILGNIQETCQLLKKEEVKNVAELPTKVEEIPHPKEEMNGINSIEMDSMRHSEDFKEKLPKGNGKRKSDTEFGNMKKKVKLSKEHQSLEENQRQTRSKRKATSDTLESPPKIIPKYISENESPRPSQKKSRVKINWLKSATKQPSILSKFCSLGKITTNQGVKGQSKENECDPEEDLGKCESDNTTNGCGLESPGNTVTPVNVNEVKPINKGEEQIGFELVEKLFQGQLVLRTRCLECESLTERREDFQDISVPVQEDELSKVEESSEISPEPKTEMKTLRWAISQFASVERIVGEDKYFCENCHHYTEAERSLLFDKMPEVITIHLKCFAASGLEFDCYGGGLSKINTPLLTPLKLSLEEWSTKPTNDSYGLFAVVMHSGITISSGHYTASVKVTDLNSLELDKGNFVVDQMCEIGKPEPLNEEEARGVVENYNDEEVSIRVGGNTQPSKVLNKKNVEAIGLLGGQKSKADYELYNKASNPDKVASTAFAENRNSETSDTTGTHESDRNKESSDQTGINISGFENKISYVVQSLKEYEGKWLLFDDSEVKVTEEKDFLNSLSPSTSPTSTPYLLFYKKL
Estrogen receptor (Homo sapiens), sequence (P03372 whole entry, looked up): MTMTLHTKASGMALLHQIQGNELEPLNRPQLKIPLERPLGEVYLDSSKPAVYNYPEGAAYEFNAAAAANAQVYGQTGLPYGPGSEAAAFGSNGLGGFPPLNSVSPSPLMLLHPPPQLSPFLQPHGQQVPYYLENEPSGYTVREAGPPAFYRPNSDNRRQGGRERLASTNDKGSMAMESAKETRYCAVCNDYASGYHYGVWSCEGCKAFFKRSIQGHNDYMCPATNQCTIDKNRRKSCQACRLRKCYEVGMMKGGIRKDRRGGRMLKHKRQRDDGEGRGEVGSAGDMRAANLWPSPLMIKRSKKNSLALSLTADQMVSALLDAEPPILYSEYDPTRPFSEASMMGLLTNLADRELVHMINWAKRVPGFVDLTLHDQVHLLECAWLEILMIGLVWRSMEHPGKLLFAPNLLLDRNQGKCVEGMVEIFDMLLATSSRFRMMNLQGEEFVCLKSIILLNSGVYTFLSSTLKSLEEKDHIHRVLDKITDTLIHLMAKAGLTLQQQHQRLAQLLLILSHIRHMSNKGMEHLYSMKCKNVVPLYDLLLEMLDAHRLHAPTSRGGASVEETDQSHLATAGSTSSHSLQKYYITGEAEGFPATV
Bile acid receptor (Homo sapiens), sequence (Q96RI1 whole entry, looked up): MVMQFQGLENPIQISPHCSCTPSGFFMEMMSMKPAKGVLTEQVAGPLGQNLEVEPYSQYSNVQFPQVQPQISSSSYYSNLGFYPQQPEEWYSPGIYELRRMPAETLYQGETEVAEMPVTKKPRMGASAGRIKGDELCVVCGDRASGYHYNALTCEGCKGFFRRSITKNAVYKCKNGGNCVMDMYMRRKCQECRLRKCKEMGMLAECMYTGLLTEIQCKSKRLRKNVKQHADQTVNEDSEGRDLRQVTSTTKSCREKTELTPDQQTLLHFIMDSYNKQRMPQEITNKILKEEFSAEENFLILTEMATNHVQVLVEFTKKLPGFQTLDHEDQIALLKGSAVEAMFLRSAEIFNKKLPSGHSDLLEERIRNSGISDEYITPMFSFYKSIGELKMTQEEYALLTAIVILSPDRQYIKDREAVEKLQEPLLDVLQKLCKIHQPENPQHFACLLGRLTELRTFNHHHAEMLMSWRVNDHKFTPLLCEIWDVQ
Vitamin D3 receptor (Homo sapiens), sequence (P11473 whole entry, looked up): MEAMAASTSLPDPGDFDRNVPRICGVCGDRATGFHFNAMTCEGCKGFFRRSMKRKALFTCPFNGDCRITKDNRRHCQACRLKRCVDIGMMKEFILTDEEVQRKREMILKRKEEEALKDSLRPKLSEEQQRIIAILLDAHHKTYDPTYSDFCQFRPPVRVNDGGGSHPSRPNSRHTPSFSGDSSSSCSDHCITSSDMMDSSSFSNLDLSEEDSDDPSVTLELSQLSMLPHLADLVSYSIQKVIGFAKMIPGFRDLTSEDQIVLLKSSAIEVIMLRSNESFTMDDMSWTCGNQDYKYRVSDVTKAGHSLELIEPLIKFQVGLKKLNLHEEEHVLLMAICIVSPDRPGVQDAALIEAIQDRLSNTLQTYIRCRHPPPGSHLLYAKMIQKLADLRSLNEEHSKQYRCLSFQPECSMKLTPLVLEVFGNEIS
Androgen receptor (Homo sapiens), sequence (P10275 whole entry, looked up): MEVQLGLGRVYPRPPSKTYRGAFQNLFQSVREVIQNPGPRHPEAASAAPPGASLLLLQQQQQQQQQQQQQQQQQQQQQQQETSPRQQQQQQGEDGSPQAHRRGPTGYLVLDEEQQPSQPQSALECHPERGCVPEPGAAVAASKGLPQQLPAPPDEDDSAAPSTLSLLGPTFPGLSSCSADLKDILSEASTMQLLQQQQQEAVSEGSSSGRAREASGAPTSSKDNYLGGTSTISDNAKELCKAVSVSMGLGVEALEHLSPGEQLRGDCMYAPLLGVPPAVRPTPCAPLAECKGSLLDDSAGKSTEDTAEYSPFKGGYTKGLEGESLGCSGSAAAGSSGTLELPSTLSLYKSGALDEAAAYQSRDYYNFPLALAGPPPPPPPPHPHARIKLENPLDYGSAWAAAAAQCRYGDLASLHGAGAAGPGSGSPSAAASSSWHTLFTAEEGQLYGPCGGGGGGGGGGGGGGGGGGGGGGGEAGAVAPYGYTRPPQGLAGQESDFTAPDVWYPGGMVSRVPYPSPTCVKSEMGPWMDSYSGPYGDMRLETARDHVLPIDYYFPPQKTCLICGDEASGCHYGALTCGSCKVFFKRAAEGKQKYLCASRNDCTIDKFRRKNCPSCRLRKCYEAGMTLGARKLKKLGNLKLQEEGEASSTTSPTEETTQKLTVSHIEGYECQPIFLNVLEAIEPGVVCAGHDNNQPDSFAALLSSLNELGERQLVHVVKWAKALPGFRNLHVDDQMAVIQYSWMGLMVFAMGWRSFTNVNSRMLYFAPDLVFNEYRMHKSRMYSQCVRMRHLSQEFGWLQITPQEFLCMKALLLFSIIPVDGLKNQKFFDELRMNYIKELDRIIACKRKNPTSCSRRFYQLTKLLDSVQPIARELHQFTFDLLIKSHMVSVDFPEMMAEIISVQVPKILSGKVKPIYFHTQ
Peroxisome proliferator-activated receptor gamma (Homo sapiens), sequence (P37231 whole entry, looked up): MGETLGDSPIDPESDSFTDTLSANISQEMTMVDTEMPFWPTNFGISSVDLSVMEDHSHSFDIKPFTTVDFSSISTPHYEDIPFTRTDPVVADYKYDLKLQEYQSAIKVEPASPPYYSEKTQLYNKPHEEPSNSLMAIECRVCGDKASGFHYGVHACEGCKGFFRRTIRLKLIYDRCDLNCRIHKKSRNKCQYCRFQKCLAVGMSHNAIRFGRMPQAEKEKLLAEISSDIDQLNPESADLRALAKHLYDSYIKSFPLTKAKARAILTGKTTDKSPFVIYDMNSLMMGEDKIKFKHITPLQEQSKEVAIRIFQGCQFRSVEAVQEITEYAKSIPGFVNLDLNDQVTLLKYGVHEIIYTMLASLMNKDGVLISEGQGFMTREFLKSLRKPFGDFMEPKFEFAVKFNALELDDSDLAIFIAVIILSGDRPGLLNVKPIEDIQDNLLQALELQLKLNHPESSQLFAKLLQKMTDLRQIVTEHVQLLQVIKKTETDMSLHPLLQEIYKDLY
Retinoic acid receptor RXR-alpha (Homo sapiens), sequence (P19793 whole entry, looked up): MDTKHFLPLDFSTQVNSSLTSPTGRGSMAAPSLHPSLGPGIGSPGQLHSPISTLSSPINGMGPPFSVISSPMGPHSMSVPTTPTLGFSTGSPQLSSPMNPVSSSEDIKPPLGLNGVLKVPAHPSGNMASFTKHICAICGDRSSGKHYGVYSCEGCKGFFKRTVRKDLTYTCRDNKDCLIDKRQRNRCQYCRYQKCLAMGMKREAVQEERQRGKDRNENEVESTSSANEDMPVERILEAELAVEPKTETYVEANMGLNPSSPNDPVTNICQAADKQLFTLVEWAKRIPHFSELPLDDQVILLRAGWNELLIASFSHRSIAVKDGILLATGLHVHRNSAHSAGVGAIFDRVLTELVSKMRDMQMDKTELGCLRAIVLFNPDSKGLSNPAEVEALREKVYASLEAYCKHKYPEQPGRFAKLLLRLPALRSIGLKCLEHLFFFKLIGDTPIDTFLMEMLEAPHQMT

CN1[C@@H]2CC[C@H]1CC(O[C@@H](c1ccccc1)c1ccccc1N)C2 (some centres undefined)
outcome [1]: inactive | Potency [2]: 0.0071 µM (active)

CC(C)n1cc2c3c(cccc31)[C@@H]1C[C@H](C(=O)O[C@@H](C)[C@H](C)O)CN(C)[C@H]1C2
Potency [3]: inactive | outcome [1]: inactive

O=C(CN1CCN(CCO)CC1)Nc1ccc(Cl)cc1C(=O)c1ccccc1
activation [4]: 0.98% (inactive)

CC(C)(O)[C@H]1[C@H]2OC(=O)[C@@H]1[C@]1(O)C[C@H]3O[C@]34C(=O)O[C@H]2[C@]14C (tested in a mixture with another compound)
Potency [2]: inactive

Ic1ccccc1CN[C@@H]1C2CCN(CC2)[C@H]1C(c1ccccc1)c1ccccc1
activity change, negative = inhibition [5]: -6.46% [at 38 µM] (inactive) | Potency [6]: 12.6 µM (active) | Potency [2]: inactive

CC[C@]1(O)C(=O)OCc2c1cc1n(c2=O)Cc2cc3ccccc3nc2-1
outcome [7]: inactive

C[C@@H](Cc1cccc(C(F)(F)F)c1)NCCCc1ccccc1
Potency [8]: inactive | outcome [7]: inactive

Nc1c(C(=O)NCc2ccco2)c2nc3ccccc3nc2n1CCN1CCCCC1
Potency [4]: 7.94 µM (active)

C=CCN1CC[C@]23c4c5ccc(O)c4O[C@@H]2C(=O)CC[C@@]3(O)[C@H]1C5
outcome [1]: inactive

O=[N+]([O-])c1ccc(O[C@H]2O[C@@H](CO)[C@@H](O)[C@@H](O)[C@@H]2F)c([N+](=O)[O-])c1
Potency [2]: inactive

C[C@]12Cc3cn4c(nc3C=C1CC[C@H]1[C@@H]2CC[C@@]2(C)[C@H]1CC[C@@]2(O)C#N)nc1ccccc14
Potency [6]: 10 µM (active)

CCCN1CCC[C@H](c2cccc(C#N)c2)C1
outcome [1]: inactive | Potency [2]: 11.2 µM (active)

COc1ccc(OC)c([C@@H](O)[C@H](C)NC(C)(C)C)c1
activation [4]: 0.127% (inactive)

O=C1CC[C@]2(O)[C@H]3Cc4ccc(O)c5c4[C@@]2(CCN3CC2CC2)[C@@H]1O5
Potency [8]: inactive

NC(=O)c1ccc(OC[C@H](O)CN2CC=C(c3ccc(F)cc3)CC2)cc1
Potency [3]: inactive | activation [4]: -0.382% (inactive)

C[C@]1(C(=O)O)[C@@H]2CC[C@@H](O2)[C@@]1(C)C(=O)O
Potency [3]: 6.31 µM (active) | Potency [6]: 5.01 µM (active) | Potency [2]: inactive

C=CCN1C[C@@H](C)N([C@H](c2ccc(C(=O)N(CC)CC)cc2)c2cccc(OC)c2)C[C@H]1C
Potency [3]: 5.01 µM (active) | outcome [1]: inactive

CCCCCC[C@H]1C(=O)O[C@H](C)[C@H](NC(=O)c2cccc(NC=O)c2O)C(=O)O[C@@H](C)[C@H]1OC(=O)CC(C)C
Potency [8]: 28.2 µM (active)

COCC(C)OC(=O)c1c(N)n(Cc2ccco2)c2nc3ccccc3nc12 (centres undefined)
activity change, negative = inhibition [5]: 10.7% (inactive)

N#CC(Cl)Cl
activation [9]: 16.6% (inactive) | max response [10]: 17.1% | Potency [11]: inactive | activation [12]: -2.38% (inactive)

CC(C)[C@@]1(NC(=O)[C@@H]2C=C3c4cccc5[nH]cc(c45)C[C@H]3N(C)C2)O[C@@]2(O)[C@@H]3CCCN3C(=O)[C@H](Cc3ccccc3)N2C1=O
activity change, negative = inhibition [5]: -19% (inactive)

COP(=O)(OC)O/C(=C\Cl)c1cc(Cl)c(Cl)cc1Cl
Potency [13]: inactive | activation [9]: -13% (inactive) | Potency [14]: inactive

CN(CCc1ccc(Cl)c(Cl)c1)[C@H]1CCCC[C@H]1N1CCCC1
Potency [8]: inactive | outcome [7]: inactive

O=C(CCl)c1ccccc1
max response [15]: 18.1% | Potency [16]: inactive | Potency [17]: inactive

Nc1ccccc1C(=O)OCCc1ccccc1
Potency [17]: inactive

CCCCCCCCn1sccc1=O
Potency [13]: inactive | Potency [18]: inactive | activation [12]: -0.619% (inactive) and -1.03% (inactive)

CN(C)c1ccc(N=O)cc1
Potency [13]: inactive

[CH3][Hg][Cl]
Potency [19]: 3.16 µM (active)

OC(c1ccc(Cl)cc1)(c1ccc(Cl)cc1)C(Cl)(Cl)Cl
Potency [13]: inactive | Potency [20]: inactive | Potency [18]: inactive | Potency [19]: inactive | max response [10]: -15% | Potency [11]: inactive | activation [12]: -0.969% (inactive) | Potency [14]: inactive

O=C(O)C1C(C(=O)O)C2(Cl)C(Cl)=C(Cl)C1(Cl)C2(Cl)Cl (centres undefined)
Potency [13]: inactive | Potency [20]: inactive | max response [10]: -3.38% | Potency [11]: inactive | activation [12]: 0.511% (inactive)

C(=NC1CCCCC1)=NC1CCCCC1
Potency [13]: inactive | Potency [20]: inactive | Potency [19]: inactive | activation [12]: 0.442% (inactive) and -0.633% (inactive) | Potency [14]: 53.1 µM (active)

O=C1C2(Cl)C3(Cl)C4(Cl)C(Cl)(Cl)C5(Cl)C3(Cl)C1(Cl)C5(Cl)C24Cl (centres undefined)
activation [9]: 0.62% (inactive) | Potency [17]: 44.7 µM (active) and inactive | activation [12]: 4.98% (inactive)

— PubChem BioAssay (NCATS)
